Activity calls are given as the source filed them. The calls were made as follows: active = hit-call score of the fitted dose curve at least 0.9, where 1 is the maximum; inactive = score below 0.9.
These molecules were tested on Pyruvate Dehydrogenase Kinase 4 (PDK4), PDK4 (gene 5166) (assay: LTEA_HepaRG_PDK4: Life Technologies and Expression Analysis (LTEA) Assay for Pyruvate Dehydrogenase Kinase 4 (PDK4) using HepaRG (AID 2283525)). Details: mRNA level, 48 h; actives raise or lower the signal.
Procedure: LTEA_HepaRG is a cell based, multiplexed-readout assay that uses HepaRG, a human liver cell line, with measurements taken at 48 hours after chemical dosing on a 96-well plate.LTEA_HepaRG_PDK4 is one of 102 assay component(s) measured in the LTEA HepaRG cell culture assay. It is a marker of Diseases associated with PDK4 including Platelet Glycoprotein Iv Deficiency and Diabetes Mellitus, Noninsulin-Dependent.Data from the assay component LTEA_HepaRG_PDK4 was analyzed into 1 endpoint. This assay endpoint, LTEA_HepaRG_PDK4, was analyzed with bidirectional fitting relative to DMSO as the negative control and baseline of activity. Using a type of inducible reporter, measures of mRNA induction for gain or loss-of-signal activity can be used to understand regulation of transcription factor activity. To generalize the intended target to other relatable targets, this assay endpoint is annotated to the kinase intended target family, where the subfamily is serine/threonine kinase.
A total of 1060 chemcials from the ToxCast library were tested in eight-point concentration-response experiments. Cell culture and cytotoxicity assays were conducted at Thermo Fisher Scientific's Custom Services facility (Madison, WI). A single lot of human HepaRG cells (Thermo Fisher Scientific, Frederick, MD) was used for the cell culture experiments. 96-well format collagen type I coated plates of human HepaRG cells were prepared using established methods. Briefly, cryopreserved HepaRG cells were thawed, plated at a density of approximately 100,000 cells/well in HepaRG Thaw, Plate, and General Purpose media (HPRG770, Thermo Fisher Scientific), and incubated for 48 hours. 0.5% DMSO was selected as vehicle control to balance the requisite need of DMSO in HepaRG cultures to maintain differentiation (for example, baseline metabolism, proportions of hepatocytes vs. cholangiocytes), while enabling further hepatic receptor pathway activation (for example, PXR and CAR) in response to chemical exposure. 48 hours after plating, the culture medium was replaced with HepaRG Serum-Free Incudtion Media. Cells were exposed to each test chemical in duplicate and maintained in CO2 incubators for another 48 hours. Chemical plates were thawed to room temperature and 200x concentrations of treatment groups were prepared. 8-point conentration-reponse curves were made with the highest exposure at 100 uM, followed by half-log dilutions, all in 0.5% DMSO. Each test plate contained variouse controls, induction positive controls (1mM phenobarbital), cytotoxicity positive controls ([…] aflatoxin B1), vehicle controls (0.5% DMSO), and total lysis controls (0.5% DMSO). Cell morphology images were taken using an Essen IncuCyte FLR automated microscope, with six 96-well plates imaged in about 24 minutes. Images were captured and exported and JPEG files. Spent culture media was transfered to black-well plates for the LDH assay, and remaining media was sorted at -80 C for later use. Cells were treated with RLT buffer and frozen until shipped for gene expression analysis. Total RNA was isolated from the cell suspension in 75 uL of Buffer RLT (Qiagen, Germantown, MD 20874) by Quintiles/Expression Analysis (Durham, NC) using a custom isolation procedure. Total RNA from each plate well was transferred to a preamplification plate. Fluidigm's 96.96 Dynamic ArrayTM (Fluidigm, Amsterdam, the Netherlands) technology was used for gene expression analyses by quantitative reverse transcription polymerase chain reaction (qRT-PCR, performed by Quintiles/Expression Analysis, Durham, NC)89. Standard TaqManTM Assays (Applied Biosystems/ThermoFisher Scientific, Foster City, CA) were used to assess the expression of 93 genes selected based on their selectivity and sensitivity to important hepatic receptors known to be modulated by environmental chemicals; importance in human hepatocyte functionality; and hepatotoxicity. […]

| SMILES | outcome | AC50 |
| --- | --- | --- |
| CCCCOC(=O)c1ccccc1C(=O)O | inactive | – |
| CC(C)[C@H](C(=O)O[C@H](C#N)c1cccc(Oc2ccccc2)c1)c1ccc(Cl)cc1 | inactive | – |
| CSC1=N[C@@](C)(c2ccccc2)C(=O)N1Nc1ccccc1 | – | 12.7 µM (active) |
| COc1cccc(C(=O)NN(C(=O)c2cc(C)cc(C)c2)C(C)(C)C)c1C | – | 69.7 µM (active) |
| CCOP(=S)(OCC)Oc1cc(C)nc(C(C)C)n1 | inactive | – |
| CCOP(=O)(SC(C)CC)N1CCSC1=O (stereo not given) | – | 21.7 µM (active) |
| COc1cc(OC)nc(Sc2cccc(Cl)c2C(=O)O)n1 | inactive | – |
| CC[C@H](C)[C@H]1O[C@]2(C=C[C@@H]1C)C[C@@H]1C[C@@H](C/C=C(\C)[C@@H](O[C@H]3C[C@H](OC)[C@@H](O[C@H]4C[C@H](OC)[C@@H](NC)[C@H](C)O4)[C@H](C)O3)[C@@H](C)/C=C/C=C3\CO[C@@H]4[C@H](O)C(C)=C[C@@H](C(=O)O1)[C@]34O)O2 | – | 91.9 µM (active) |
| CC1=NNC(=O)N(/N=C/c2cccnc2)C1 | inactive | – |
| CCOC(=O)CC(SP(=O)(OC)OC)C(=O)OCC (stereo not given) | – | 22 µM (active) |
| CNC(=O)ON=C(SC)C(=O)N(C)C | inactive | – |
| O=C(O)c1cc(Oc2ccc(C(F)(F)F)cc2Cl)ccc1[N+](=O)[O-] | – | 42.1 µM (active) |
| CC(C1CC1)C(O)(Cn1cncn1)c1ccc(Cl)cc1 (stereo not given) | inactive | – |
| CCOP(=O)(NC(C)C)Oc1ccc(SC)c(C)c1 (stereo not given) | inactive | – |
| CN(C)NC(=O)CCC(=O)O | inactive | – |
| CCC(=NOC/C=C/Cl)C1=C(O)CC(C2CCOCC2)CC1=O (stereo not given) | inactive | – |
| Cc1nn(-c2cc(NS(C)(=O)=O)c(Cl)cc2Cl)c(=O)n1C(F)F | inactive | – |
| COP(=O)(OC)C(O)C(Cl)(Cl)Cl (stereo not given) | inactive | – |
| CCOP(=O)(OCC)Oc1cc(C)nc(C(C)C)n1 | inactive | – |
| CCc1cccc(C)c1N(C(=O)CCl)C(C)COC (stereo not given) | inactive | – |

| SMILES | outcome | AC50 |
| --- | --- | --- |
| CC(C)=CC1C(C(=O)OCN2C(=O)C3=C(CCCC3)C2=O)C1(C)C (stereo not given) | inactive | – |
| CSc1nnc(C(C)(C)C)c(=O)n1N | inactive | – |
| Cc1ccn2nc(S(=O)(=O)Nc3c(F)cccc3F)nc2n1 | inactive | – |
| CCCCN(CC)c1c([N+](=O)[O-])cc(C(F)(F)F)cc1[N+](=O)[O-] | inactive | – |
| CCCSP(=O)(OCC)SCCC | inactive | – |
| CCCSP(=O)(OCC)Oc1ccc(Br)cc1Cl (stereo not given) | inactive | – |
| C#CCC1=C(C)C(OC(=O)C2C(C=C(C)C)C2(C)C)CC1=O (stereo not given) | – | 9.87 µM (active) |
| S=C1NCCN1 | inactive | – |
| C[Si](Cn1cncn1)(c1ccc(F)cc1)c1ccc(F)cc1 | inactive | – |
| CN(C)[C@@H]1C(=O)C(C(N)=O)=C(O)[C@@]2(O)C(=O)C3=C(O)c4c(O)cccc4[C@@](C)(O)[C@H]3[C@H](O)[C@@H]12 | inactive | – |
| CCc1cccc(CC)c1N(COC)C(=O)CCl | – | 28.9 µM (active) |
| CCNc1nc(Cl)nc(NC(C)(C)C#N)n1 | inactive | – |
| Nc1nc(N)nc(NC2CC2)n1 | inactive | – |
| COc1ccc(C(=CC(=O)N2CCOCC2)c2ccc(Cl)cc2)cc1OC | inactive | – |
| CCOP(=S)(OCC)Oc1ccc2c(C)c(Cl)c(=O)oc2c1 | – | 0.837 µM (active) |
| CCCOCC(=Nc1ccc(Cl)cc1C(F)(F)F)n1ccnc1 | – | 11.5 µM (active) |
| COP(=O)(OC)OC(Br)C(Cl)(Cl)Br (stereo not given) | inactive | – |
| Nc1c(Cl)cc([N+](=O)[O-])cc1Cl | – | 50 µM (active) |
| CCCCSP(=O)(SCCCC)SCCCC | – | 77.5 µM (active) |
| CC(C)N(C(=O)SCC(Cl)=C(Cl)Cl)C(C)C | inactive | – |
